In PubChem BioAssay (NCI):
This is part of a sample that, as a whole, favours compounds with a hit. Of some 83,000 tested, about 20% had one in any assay.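 Single-concentration screen, 48 h exposure, 96-well plates. Endpoint: percent growth. Below 10 = active.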 The source made the active and inactive calls.

Tests used:
Test in all cases: NCI-60 one-dose screen, 48 h (100 = growth as untreated, 0 = no growth, -100 = all killed)
Conditions in all cases: 10 µM unless noted
[1] = tested on: HCT-15 colon
[2] = tested on: HT29 colon
[3] = tested on: SNB-19 CNS
[4] = tested on: PC-3 prostate
[5] = tested on: SK-MEL-5 melanoma
[6] = tested on: UACC-62 melanoma
[7] = tested on: LOX IMVI melanoma
[8] = tested on: SK-MEL-28 melanoma
[9] = tested on: U251 CNS

Measured: growth

Cc1cc(C)c([O-])c(CN(C)CCN(C)Cc2cc(C)cc(C)c2[O-])c1.O=C([O-])c1cccc(C(=O)[O-])n1.[Ti+4]
active: [2] -32.8% | [4] -0.468% | [5] 9.84% | [7] -58.1% | [8] -27.2%
inactive: [1] 36.4% | [3] 26.6% | [6] 25.8%

COc1ccc2[nH]c(C(=O)OCc3ccc4c(Br)cc(Br)c(O)c4n3)cc2c1
active: [1] -62.1% | [2] -73.6% | [9] -28.3% | [4] -64.9% | [5] -89.6% | [6] -79.5% | [7] -95.4%
inactive: [3] 43.1%

O=C(Nc1ccc(Br)cc1)Nc1ccccc1Cl
inactive: [1] 87.1% | [2] 95.3% | [3] 117% | [9] 91.9% | [4] 83.9% | [5] 101% | [6] 56.5% | [7] 81.3% | [8] 107%

O=c1[nH]c2cc(Cl)c(Cl)cc2o1
inactive: [1] 101% | [2] 112% | [3] 109% | [9] 95.1% | [4] 64.6% | [5] 115% | [6] 92.8% | [7] 99.4% | [8] 116%

COc1ccc(CCN2COc3c([C@@H](C)CCC=C(C)C)ccc(C)c3C2)cc1OC
inactive: [1] 29.5% | [3] 83.3% | [9] 49.8% | [4] 47.6% | [5] 18.2% | [6] 65.5% | [7] 64.3% | [8] 69.4%
active: [2] 8.29%

Clc1ccc(Nc2ncnc3c2sc2ncccc23)cc1
inactive: [1] 47.3% | [2] 38.1% | [3] 26.3% | [9] 28% | [4] 54.5% | [5] 23.4% | [6] 11.4% | [7] 12.2% | [8] 74.9%

C=CCn1c(C)nc2cc(Nc3nc(Nc4ccc5nc(C)n(CC=C)c5c4)nc4ccccc34)ccc21
inactive: [1] 107% | [2] 103% | [3] 100% | [9] 94.4% | [4] 95.8% | [5] 99.7% | [6] 95.8% | [7] 93.3% | [8] 106%

COc1cc2nccc(Oc3ccc(NC(=O)C4(C(=O)Nc5c(F)cc(F)cc5F)CC4)cc3)c2cc1Oc1ccc(N)cn1
inactive: [1] 45.5% | [2] 34.8% | [3] 78.7% | [9] 67.3% | [4] 51.5% | [5] 29% | [6] 24.4% | [7] 49.4%

CCCCn1c(C)nc2cc(Nc3nc(Cl)nc4nc[nH]c34)ccc21
inactive: [1] 90.7% | [2] 83.6% | [3] 87.4% | [9] 77.2% | [4] 59.7% | [5] 73.6% | [6] 73% | [7] 90.4% | [8] 99.4%

CO[C@@]12[C@@H]3NC3CN1C1=C(C(=O)C(N)=C(C)C1=O)[C@@H]2COC(N)=O (stereo partly specified)
inactive: [1] 26.4% | [3] 18.3% | [9] 13.4% | [4] 41.8% | [8] 23%
active: [2] -18.1% | [5] -96% | [6] -15.9% | [7] -50.2%

O=C1C=CC(=O)N1c1cccc(N2C(=O)C=CC2=O)c1
inactive: [1] 23.1% | [2] 23.5% | [3] 147% | [9] 111% | [4] 99.9% | [5] 116% | [6] 109% | [7] 73.5% | [8] 108%

O=C1/C(=C\c2cccn2Cc2ccc(F)cc2)c2ccccc2N1c1c(Cl)cccc1Cl
inactive: [1] 56.2% | [2] 81.5% | [3] 81.3% | [9] 75.7% | [4] 52% | [5] 57.7% | [7] 91.1% | [8] 87.4%

C=C(CN1CC=CCC1)[C@@H]1CC[C@]2(C(=O)OC)CC[C@]3(C)[C@H](CC[C@@H]4[C@@]5(C)CC[C@H](OC(C)=O)C(C)(C)[C@@H]5CC[C@]43C)[C@@H]12
inactive: [1] 105% | [2] 75.3% | [3] 86% | [9] 83.2% | [4] 61.4% | [5] 90.3% | [6] 80.7% | [7] 99.7% | [8] 94.9%

Cc1nc2ccc(Nc3nc(N4CCOCC4)nc(N4CCN(C)CC4)n3)cc2n1Cc1ccccc1
inactive: [1] 87.4% | [2] 53% | [3] 112% | [9] 73.5% | [4] 90% | [5] 71.4% | [6] 107% | [7] 74.7% | [8] 64.1%

CCN(CC)CCCNc1cccc2c(C)cc(OC)nc12
inactive: [1] 94.9% | [2] 87.6% | [3] 94.9% | [9] 94.3% | [4] 75.1% | [5] 91.3% | [6] 85.3% | [7] 105% | [8] 103%

COC1CC(N)C2OC(c3ccccc3)OCC2O1 (stereo unspecified)
inactive: [1] 97.1% | [2] 103% | [3] 103% | [9] 99.8% | [4] 105% | [5] 105% | [6] 101% | [7] 98.8% | [8] 105%

COc1ccc(-c2nsc3c2NC(=O)CC3c2ccc3c(c2)OCO3)cc1 (stereo unspecified)
inactive: [1] 29.4% | [3] 57.5% | [9] 12.2% | [5] 25.8% | [6] 42.7% | [7] 37.9% | [8] 56.5%
active: [2] 3.39% | [4] 3.81%

c1ccc(-c2[nH]c3ccccc3c2-c2ccccc2)cc1
inactive: [1] 79.6% | [2] 88.4% | [3] 97.5% | [9] 87.8% | [4] 79.4% | [5] 104% | [6] 75.8% | [7] 79.8% | [8] 119%

Cc1cc(C)c2c(n1)sc1c(Nc3ccc(O)cc3)ncnc12
inactive: [1] 51.7% | [2] 40% | [3] 31% | [9] 26.6% | [4] 47.2% | [5] 25.6% | [6] 16.1% | [7] 13.1% | [8] 77.7%

O=c1c2sc3ccccc3c2nnn1-c1ccc(F)c(Cl)c1
inactive: [1] 56.7% | [2] 69.9% | [3] 61.1% | [9] 59.1% | [4] 54.8% | [5] 67.3% | [6] 78.4% | [7] 58.1% | [8] 72.7%

CCOC(=O)c1ccc(NCCC(=O)O)cc1
inactive: [1] 97.1% | [2] 96.8% | [3] 105% | [9] 109% | [4] 91.7% | [5] 104% | [6] 102% | [7] 101% | [8] 107%

COc1cc(C2CC(c3ccc(Nc4ccnc5cc(Cl)ccc45)cc3)=NN2c2ccccc2)cc(OC)c1OC (stereo unspecified)
inactive: [1] 45.5% | [2] 44.2% | [3] 79.7% | [9] 60.5% | [4] 60.8% | [5] 49.5% | [6] 49.9% | [7] 58.7% | [8] 79.1%

COc1ccc(-n2nc(C(=O)NCC(=O)Nc3nc4cc(OC)ccc4s3)c3ccccc3c2=O)cc1
active: [2] -24.4% | [3] 0.597% | [9] -39.8% | [4] 3.92% | [7] -32.4%
inactive: [1] 64.7% | [5] 48.9% | [6] 31.2% | [8] 21.1%

O=C(Nc1ccc(OS(=O)(=O)c2ccc(F)cc2)cc1)C12CC3CC(CC(C3)C1)C2
active: [2] 7.52%
inactive: [1] 42.3% | [3] 77.9% | [9] 84% | [4] 38% | [5] 28.3% | [6] 68% | [8] 79.7%

CC(=O)c1c(C)nc(-c2cc(C)cc(Cl)c2)nc1-c1cccc(Oc2ccccc2)c1
inactive: [1] 60.2% | [2] 39.5% | [3] 79.3% | [9] 76.1% | [4] 53.4% | [5] 77.1% | [6] 52.1% | [7] 78.4% | [8] 76.2%

O=C(C(Br)C(Br)c1ccccc1)C(Br)C(Br)c1ccccc1 (stereo unspecified)
active: [1] -66.4% | [2] -76% | [9] 4.89% | [4] -31.2% | [5] 2.03% | [6] -83.5% | [7] -79.1% | [8] -35.6%
inactive: [3] 72.8%

CCc1ccc(Nc2ncnc3c2cnn3-c2cccc(Br)c2)cc1
inactive: [1] 101% | [2] 108% | [3] 95.3% | [4] 94.9% | [5] 96.6% | [6] 91.7% | [7] 96.3% | [8] 107%

COc1ccc(NC(=O)/C=C/c2ccc(NC(=O)N3CCCC3)cc2)cn1
inactive: [1] 94.1% | [2] 106% | [3] 102% | [4] 96.5% | [5] 99.8% | [6] 101% | [7] 98.4%

Oc1ccc(CCCCCCc2ccc(O)cc2)cc1
inactive: [1] 74.5% | [2] 83.6% | [3] 112% | [9] 54.7% | [4] 57.9% | [5] 50.2% | [6] 13.7% | [7] 53.3% | [8] 104%

SCc1ccc(CS)cc1
inactive: [1] 105% | [2] 120% | [3] 115% | [9] 101% | [4] 98.1% | [5] 95.7% | [7] 96.2% | [8] 112%
